Results taken from PubChem BioAssay (NCATS).
A number with no mark means an inactive call. Results filed as inconclusive are left out. A call without a number means that no potency is given here. Calls of active or inactive are those of the source. Unless noted, calls come from the whole dose curve; as a rule, active = well fitted curve in the direction sought with a large enough effect; inconclusive = small, poorly fitted or top-dose-only effect, or another doubt; inactive = no such curve, though single readings can be large; an effect the other way counts as inactive or inconclusive.

Key:
[1] = qHTS assay for measurement of the activity of small molecule inhibitors on Zika virus induced Caspase-3 activity in human iPSC derived neural progenitor cells (hNPCs) (AID 1224857); note: nearly all actives have a fitted effect of over 65% in size
Outline: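 Zika virus (2 FFU/cell) infection of human iPSC-derived NPCs, 6 h, following 1 h compound preincubation. Read-out: Caspase-Glo 3/7 luminescence.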

[2] = qHTS assay for measurement of the activity of small molecule inhibitors on Zika virus induced Caspase-3 activity in human astrocytoma cells (AID 1224859)
Outline: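 Caspase activation in ZIKV-infected SNB-19 cells (2 FFU/cell, 6 h) measured by Caspase-Glo 3/7 luminescence after 30 min RT; compound pre-incubated 1 h; normalised to uninfected and infected controls.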

[3] = molecular target: Atrial natriuretic peptide receptor 1 (Homo sapiens) (UniProt P16066); experiment: Natriuretic polypeptide receptor (hNpr1) antagonism - Pilot screen (AID 1347049; calls by dose curve;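 note: agonist-evoked cGMP luminescence read 20 min after hNppA addition; series mostly up to about 58 µM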)
Outline: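 HEK293 cells co-expressing hNpr1 and the GloSensor pGS-40F cGMP luciferase sensor were preloaded with 2% GloSensor reagent for 2 h. Compounds were added for 30 min at room temperature, then cells were stimulated with 0.1 nM hNppA for 20 min before luminescence readout.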

[4] = molecular target: Atrial natriuretic peptide receptor 2 (Homo sapiens) (UniProt P20594); experiment: Natriuretic polypeptide receptor (hNpr2) antagonism - Pilot subtype selectivity assay (AID 1347050; calls by dose curve)
Outline: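 cGMP-sensor HEK293/hNpr2 cells; 2% GloSensor reagent 2 h RT; compounds 30 min; baseline luminescence read; 1 nM hNppC agonist 20 min RT; final luminescence read by CCD camera. Antagonism = reduced post-agonist signal.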

[5] = NS1 protein of Zika virus - qHTS assay to identify small molecule inhibitors in human HEK 293 cells (AID 1347053); note: nearly all actives have a fitted effect of over 55% in size; note: potency is the fitted concentration of half-maximal effect
Outline: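 HEK 293; 20 h pre-culture, 37 C/5% CO2; cpd 1 h pre-infection; ZIKV MR766, MOI = 0.5, 24 h, 37 C; TR-FRET NS1 readout (two anti-NS1 Abs); norm. to no-virus vs infected.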

[6] = molecular target: T1, Tyrosine-protein phosphatase non-receptor type substrate 1 (Homo sapiens) + Leukocyte surface antigen CD47 (Homo sapiens) (UniProt P78324+Q08722); experiment: CD47-SIRPalpha protein protein interaction - LANCE assay qHTS validation (AID 1347057; active = well fitted curve in the direction sought with a large enough effect in the signal ratio, with a control signal flat, not every such curve was filed as active; the % refers to the signal ratio; note: series mostly up to about 38 µM)
Outline: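 First, His-tagged CD47 and Eu-labelled anti-His antibody met the compound for 30 min; next, site-specifically biotinylated SIRPalpha was added for 30 min; finally streptavidin-APC was added before reading the TR-FRET ratio.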

[7] = molecular target: T1, Tyrosine-protein phosphatase non-receptor type substrate 1 (Homo sapiens) + Leukocyte surface antigen CD47 (Homo sapiens); experiment: CD47-SIRPalpha protein protein interaction - HTRF assay qHTS validation (AID 1347058; active = well fitted curve in the direction sought with a large enough effect in the signal ratio, not every such curve was filed as active; the % refers to the signal ratio; note: series mostly up to about 38 µM)
Outline: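 TR-FRET read (Ch1/Ch2 ratio) of soluble extracellular CD47 and Avi-biotinylated SIRPalpha domains in PBS pH 7.4 with 0.05% IGEPAL; 7-point compound titration. Sequential 30 min room-temperature steps; non-biotinylated SIRPalpha as control inhibitor.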

[8] = molecular target: T1, Tyrosine-protein phosphatase non-receptor type substrate 1 (Homo sapiens) + Leukocyte surface antigen CD47 (Homo sapiens); experiment: CD47-SIRPalpha protein protein interaction - Alpha assay qHTS validation (AID 1347059);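 note: bead proximity luminescence from CD47 binding SIRPalpha after compound preincubation with SIRPalpha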; note: potency is the fitted concentration of half-maximal effect
Outline: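 Soluble extracellular domains: Avi-tag biotinylated SIRPalpha (25 nM) preincubated 30 min RT with compound, then 6His-CD47 (12.5 nM) 30 min; Ni-NTA acceptor and streptavidin donor beads (10 ug/mL) 30 min, AlphaScreen read. PBS pH 7.4, 0.05% IGEPAL.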

[9] = molecular target: Parathyroid hormone/parathyroid hormone-related peptide receptor (Homo sapiens) (UniProt Q03431); experiment: qHTS for PTHR1 Agonists: Optimization Screen against the NCGC LOPAC library (AID 1347079);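 note: GloSensor cAMP luminescence in HEK-293 GP2 cells expressing human PTHR1 with IBMX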
Outline: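 Agonist readout: GloSensor cAMP luminescence, read after 15 min at room temperature. HEK-293-derived GP2 line carries PTHR1; compounds tested as a titration for 1 hr at 37C in presence of IBMX. M-PTH (1-15) served as control.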

T1 sequence (P78324 whole entry, looked up): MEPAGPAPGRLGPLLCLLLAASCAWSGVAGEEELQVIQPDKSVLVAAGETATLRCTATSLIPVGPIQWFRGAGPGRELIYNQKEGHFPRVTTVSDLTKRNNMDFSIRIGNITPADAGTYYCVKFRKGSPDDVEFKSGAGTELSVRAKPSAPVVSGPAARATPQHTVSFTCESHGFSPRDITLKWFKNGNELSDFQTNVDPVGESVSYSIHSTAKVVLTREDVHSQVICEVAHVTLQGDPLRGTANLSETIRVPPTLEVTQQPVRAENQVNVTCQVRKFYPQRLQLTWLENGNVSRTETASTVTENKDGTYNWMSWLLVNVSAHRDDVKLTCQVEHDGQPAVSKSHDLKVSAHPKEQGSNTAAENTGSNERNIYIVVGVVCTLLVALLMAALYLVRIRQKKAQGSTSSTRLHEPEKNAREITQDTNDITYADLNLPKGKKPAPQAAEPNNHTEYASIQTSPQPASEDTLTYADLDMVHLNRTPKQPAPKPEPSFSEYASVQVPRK
T1 sequence (Q08722 whole entry, looked up): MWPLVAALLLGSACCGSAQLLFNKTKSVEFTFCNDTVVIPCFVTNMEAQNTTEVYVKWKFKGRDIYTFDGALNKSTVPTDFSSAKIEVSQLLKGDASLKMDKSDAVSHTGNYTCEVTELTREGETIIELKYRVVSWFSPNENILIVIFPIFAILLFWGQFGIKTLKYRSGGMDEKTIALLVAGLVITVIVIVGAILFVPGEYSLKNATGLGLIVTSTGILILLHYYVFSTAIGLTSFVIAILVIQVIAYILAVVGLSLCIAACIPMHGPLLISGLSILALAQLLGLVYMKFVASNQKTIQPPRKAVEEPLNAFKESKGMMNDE
Parathyroid hormone/parathyroid hormone-related peptide receptor (Homo sapiens), sequence (Q03431 whole entry, looked up): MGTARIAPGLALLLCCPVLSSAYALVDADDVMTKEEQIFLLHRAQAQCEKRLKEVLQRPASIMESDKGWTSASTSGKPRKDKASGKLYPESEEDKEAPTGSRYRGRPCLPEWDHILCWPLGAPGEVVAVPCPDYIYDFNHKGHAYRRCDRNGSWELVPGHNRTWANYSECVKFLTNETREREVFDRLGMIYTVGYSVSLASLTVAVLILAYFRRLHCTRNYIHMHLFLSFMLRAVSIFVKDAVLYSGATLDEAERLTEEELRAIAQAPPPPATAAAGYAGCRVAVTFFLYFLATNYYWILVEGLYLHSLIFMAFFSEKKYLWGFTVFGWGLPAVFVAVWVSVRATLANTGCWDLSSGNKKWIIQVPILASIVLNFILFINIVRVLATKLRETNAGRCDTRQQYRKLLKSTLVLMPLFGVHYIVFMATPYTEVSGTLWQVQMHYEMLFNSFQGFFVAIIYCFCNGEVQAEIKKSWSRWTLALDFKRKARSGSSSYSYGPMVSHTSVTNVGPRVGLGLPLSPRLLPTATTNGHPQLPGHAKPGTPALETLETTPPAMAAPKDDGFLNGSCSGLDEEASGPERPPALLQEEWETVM
Atrial natriuretic peptide receptor 2 (Homo sapiens), sequence (P20594 whole entry, looked up): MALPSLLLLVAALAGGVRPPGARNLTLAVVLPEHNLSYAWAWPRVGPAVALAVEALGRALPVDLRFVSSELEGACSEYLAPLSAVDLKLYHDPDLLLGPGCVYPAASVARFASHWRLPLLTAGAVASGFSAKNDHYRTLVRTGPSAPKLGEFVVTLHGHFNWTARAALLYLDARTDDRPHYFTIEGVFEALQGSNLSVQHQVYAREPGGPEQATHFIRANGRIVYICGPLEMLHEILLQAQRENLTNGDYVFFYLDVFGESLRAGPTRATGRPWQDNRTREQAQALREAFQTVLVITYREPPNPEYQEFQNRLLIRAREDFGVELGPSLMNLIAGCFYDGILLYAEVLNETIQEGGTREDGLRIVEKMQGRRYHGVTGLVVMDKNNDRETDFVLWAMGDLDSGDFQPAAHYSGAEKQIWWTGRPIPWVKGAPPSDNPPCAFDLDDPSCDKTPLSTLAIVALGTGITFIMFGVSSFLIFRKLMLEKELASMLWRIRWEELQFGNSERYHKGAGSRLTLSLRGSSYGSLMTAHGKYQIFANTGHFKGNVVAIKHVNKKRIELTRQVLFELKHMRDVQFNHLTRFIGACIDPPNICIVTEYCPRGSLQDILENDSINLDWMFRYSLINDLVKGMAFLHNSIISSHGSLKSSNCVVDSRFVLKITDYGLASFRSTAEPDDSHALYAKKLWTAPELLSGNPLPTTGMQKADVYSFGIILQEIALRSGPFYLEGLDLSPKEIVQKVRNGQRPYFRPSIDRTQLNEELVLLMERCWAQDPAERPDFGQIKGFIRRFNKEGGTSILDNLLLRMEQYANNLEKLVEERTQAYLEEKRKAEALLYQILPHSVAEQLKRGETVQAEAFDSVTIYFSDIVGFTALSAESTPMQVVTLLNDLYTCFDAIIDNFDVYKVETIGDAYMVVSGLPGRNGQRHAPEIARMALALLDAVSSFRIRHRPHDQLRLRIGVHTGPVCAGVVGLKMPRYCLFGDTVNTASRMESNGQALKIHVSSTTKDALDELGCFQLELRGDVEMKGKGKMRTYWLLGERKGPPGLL
Atrial natriuretic peptide receptor 1 (Homo sapiens), sequence (P16066 whole entry, looked up): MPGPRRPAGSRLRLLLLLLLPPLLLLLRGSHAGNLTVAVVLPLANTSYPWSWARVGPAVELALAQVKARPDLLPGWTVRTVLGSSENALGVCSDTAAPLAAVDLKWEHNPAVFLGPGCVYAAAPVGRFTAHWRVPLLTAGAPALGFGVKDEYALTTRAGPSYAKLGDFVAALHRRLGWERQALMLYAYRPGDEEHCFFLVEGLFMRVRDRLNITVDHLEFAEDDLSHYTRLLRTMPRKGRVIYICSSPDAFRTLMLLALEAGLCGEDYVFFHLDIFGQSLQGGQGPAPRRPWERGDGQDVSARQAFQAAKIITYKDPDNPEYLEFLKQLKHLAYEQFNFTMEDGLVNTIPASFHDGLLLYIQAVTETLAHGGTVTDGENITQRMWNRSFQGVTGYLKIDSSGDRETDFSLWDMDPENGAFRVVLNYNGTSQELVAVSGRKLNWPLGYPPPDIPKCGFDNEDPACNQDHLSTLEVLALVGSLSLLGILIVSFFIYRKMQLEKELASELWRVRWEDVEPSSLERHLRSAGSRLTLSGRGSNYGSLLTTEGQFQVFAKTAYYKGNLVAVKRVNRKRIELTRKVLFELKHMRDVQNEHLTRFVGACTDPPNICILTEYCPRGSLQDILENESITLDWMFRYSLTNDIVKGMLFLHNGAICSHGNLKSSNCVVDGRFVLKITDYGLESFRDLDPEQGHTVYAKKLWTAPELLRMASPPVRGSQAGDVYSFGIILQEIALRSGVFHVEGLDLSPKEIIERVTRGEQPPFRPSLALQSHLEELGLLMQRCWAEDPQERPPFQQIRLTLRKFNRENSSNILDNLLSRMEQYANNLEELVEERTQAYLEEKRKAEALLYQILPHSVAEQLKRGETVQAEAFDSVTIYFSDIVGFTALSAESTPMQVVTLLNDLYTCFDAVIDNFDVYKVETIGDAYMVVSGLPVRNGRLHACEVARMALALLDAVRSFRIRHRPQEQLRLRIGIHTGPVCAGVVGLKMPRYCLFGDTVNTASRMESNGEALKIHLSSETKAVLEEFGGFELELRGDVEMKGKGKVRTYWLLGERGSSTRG

In the case of N=c1ccn2c(n1)O[C@H]1C(O)[C@@H](CO)O[C@H]12 (stereo partly drawn), the Potency [1] was “inactive”.

For C[C@H](Cc1ccccc1)Nc1ncnc2c1ncn2[C@@H]1O[C@H](CO)C(O)[C@H]1O (stereo partly drawn), the Potency [1] was “inactive”.

In the case of CNC(=O)[C@H]1O[C@@H](n2cnc3c(NCc4ccc(N)cc4)ncnc32)[C@H](O)C1O (stereo partly drawn), the Potency [1] was “inactive”.

For OCC1O[C@H]([S-])C(O)[C@@H](O)[C@@H]1O.[Au+] (stereo partly drawn), the Potency [1] was “inactive”.

In the case of CC(C)(C)NCC(O)COc1nsnc1N1CCOCC1 (stereo not drawn), the Potency [1] was “inactive”.

In the case of NCC1OC(OC2C(O)[C@@H](OC3C(O)C(N)CC(N)C3OC3OC(CO)C(O)C(O)C3N)O[C@@H]2CO)C(N)C(O)C1O (stereo partly drawn), the Potency [1] was “inactive”.

In the case of COc1cccc(C(=O)NCCN2CCN(c3ccc(Cl)cc3)CC2)c1, the Potency [1] was “inactive”, the Potency [2] was “inactive” and the Potency [3] was “inactive”. The Potency [4] was “inactive”, the Potency [5] was “inactive” and the Potency [6] was “inactive”. For the same molecule, the outcome [7] was “inactive”, the Potency [8] was “inactive” and the Potency [9] was “inactive”.

For CNC(=O)[C@H]1O[C@@H](n2cnc3c(NCc4cccc(I)c4)ncnc32)[C@H](O)C1O (stereo partly drawn), the Potency [1] was “inactive”.

For O=C(/C=C/c1ccc(O)c(O)c1)OCCc1ccccc1, the Potency [1] was “inactive”, the Potency [2] was “inactive” and the Potency [3] was “inactive”. The Potency [4] was “inactive”, the Potency [5] was “inactive” and the Potency [6] was “inactive”. The outcome [7] was “inactive”, the Potency [8] was “inactive” and the Potency [9] was “inactive”.

With O=C1NC(=O)c2c1c(-c1ccccc1)cc1[nH]c3ccc(O)cc3c21 the Potency [1] was “inactive”.

With CC(C)NCC(O)COc1cccc2ccccc12 (stereo not drawn) the Potency [1] was “inactive”, the Potency [2] was “inactive” and the Potency [3] was “inactive”. The Potency [4] was “inactive”, the Potency [5] was “inactive” and the Potency [6] was “inactive”. For the same molecule, the outcome [7] was “inactive”, the Potency [8] was “inactive” and the Potency [9] was “inactive”.

For O=C1CN(/N=C/c2ccc(-c3ccc([N+](=O)[O-])cc3)o2)C(=O)N1, the Potency [1] was “inactive”.

With Oc1cc2c(cc1O)CN(C(=S)NCCc1ccc(Cl)cc1)CCC2 the Potency [1] was “inactive”, the Potency [2] was “inactive” and the Potency [3] was “inactive”. The Potency [4] was “inactive”, the Potency [5] was “inactive” and the Potency [6] was “inactive”. For the same molecule, the outcome [7] was “inactive”, the Potency [8] was “inactive” and the Potency [9] was “inactive”.

For Nc1nc(Cl)nc2c1ncn2[C@@H]1O[C@H](CO)C(O)[C@H]1O (stereo partly drawn), the Potency [1] was “inactive”.

For Nc1nc(Nc2ccccc2)nc2c1ncn2[C@@H]1O[C@H](CO)C(O)[C@H]1O (stereo partly drawn), the Potency [1] was “inactive”.

With O=C(CCCCCN1CCN(c2ccccc2-c2ccccc2)CC1)NC1CCCc2ccccc21 (stereo not drawn) the Potency [1] was “inactive”, the Potency [2] was “inactive” and the Potency [3] was “inactive”. The Potency [4] was “inactive”, the Potency [5] was “inactive” and the Potency [6] was “inactive”. The outcome [7] was “inactive”, the Potency [8] was “inactive” and the Potency [9] was “inactive”.

For CC1CN(S(=O)(=O)c2cccc3cnccc23)CCN1 (stereo not drawn), the Potency [1] was “inactive”, the Potency [2] was “inactive” and the Potency [3] was “inactive”. The Potency [4] was “inactive”, the Potency [5] was “inactive” and the Potency [6] was “inactive”. The outcome [7] was “inactive”, the Potency [8] was “inactive” and the Potency [9] was “inactive”.

For CC(C)NC[C@H](O)COc1cccc2[nH]ccc12, the Potency [1] was “inactive”, the Potency [2] was “inactive” and the Potency [3] was “inactive”. For the same molecule, the Potency [4] was “inactive”, the Potency [5] was “inactive” and the Potency [6] was “inactive”. For the same molecule, the outcome [7] was “inactive”, the Potency [8] was “inactive” and the Potency [9] was “inactive”.

With OC[C@H]1O[C@@H](n2cnc3c(NC4CCCC4)ncnc32)[C@H](O)C1O (stereo partly drawn) the Potency [1] was “inactive”.

In the case of C=C/C(C)=C/[C@@]1(C)SC(=O)C(C)=C1O, the Potency [1] was “inactive”.

For CNc1ncnc2c1ncn2[C@@H]1O[C@H](CO)C(O)[C@H]1O (stereo partly drawn), the Potency [1] was “inactive”.

In the case of NC(=O)C1=CN(C2OC(COP(=O)(O)OP(=O)(O)OC[C@H]3O[C@@H](n4cnc5c(N)ncnc54)[C@H](OP(=O)(O)O)C3O)C(O)C2O)C=CC1 (stereo partly drawn), the Potency [1] was “inactive”.

For Brc1c(Br)c(Br)c2n[nH]nc2c1Br, the Potency [1] was “inactive”, the Potency [2] was “inactive” and the Potency [3] was “inactive”. The Potency [4] was “inactive”, the Potency [5] was “inactive” and the Potency [6] was “inactive”. For the same molecule, the outcome [7] was “inactive”, the Potency [8] was “inactive” and the Potency [9] was “inactive”.

In the case of O=C(O)CC1CCCc2ccccc2C1O (stereo not drawn), the Potency [1] was “inactive”, the Potency [2] was “inactive” and the Potency [3] was “inactive”. For the same molecule, the Potency [4] was “inactive”, the Potency [5] was “inactive” and the Potency [6] was “inactive”. For the same molecule, the outcome [7] was “inactive”, the Potency [8] was “inactive” and the Potency [9] was “inactive”.

With C[C@@H](CN1CCC(Cc2ccccc2)CC1)[C@@H](O)c1ccc(O)cc1 the Potency [1] was “inactive”, the Potency [2] was “inactive” and the Potency [3] was “inactive”. For the same molecule, the Potency [4] was “inactive”, the Potency [5] was “inactive” and the Potency [6] was “inactive”. For the same molecule, the outcome [7] was “inactive”, the Potency [8] was “inactive” and the Potency [9] was “inactive”.

For Nc1nc(SCc2ccc([N+](=O)[O-])cc2)c2ncn([C@@H]3O[C@H](CO)C(O)[C@H]3O)c2n1 (stereo partly drawn), the Potency [1] was “inactive”.

For C[N+](C)(C)CCOP(=O)(O)OP(=O)([O-])OC[C@H]1O[C@@H](n2ccc(N)nc2=O)[C@H](O)C1O (stereo partly drawn), the Potency [1] was “inactive”.

With O=[N+]([O-])c1ccc(CSc2ncnc3c2ncn3[C@@H]2O[C@H](CO)C(O)[C@H]2O)cc1 (stereo partly drawn) the Potency [1] was “inactive”.

With C=C[C@H]1CN2CC[C@@H]1C[C@H]2[C@H](O)c1ccnc2ccc(OC)cc12 the Potency [1] was “inactive”.

With NCCCS(=O)(=O)O the Potency [1] was “inactive”, the Potency [2] was “inactive” and the Potency [3] was “inactive”. The Potency [4] was “inactive”, the Potency [5] was “inactive” and the Potency [6] was “inactive”. The outcome [7] was “inactive”, the Potency [8] was “inactive” and the Potency [9] was “inactive”.

In the case of CCC(CO)Nc1nc(NCc2ccccc2)c2ncn(C(C)C)c2n1 (stereo not drawn), the Potency [1] was “inactive”.

For CC[C@@H](C)[C@H]1O[C@]2(CC[C@@H]1C)C[C@@H]1C[C@@H](C/C=C(\C)[C@@H](O[C@H]3C[C@H](OC)[C@@H](O[C@H]4C[C@H](OC)[C@@H](O)[C@H](C)O4)[C@H](C)O3)[C@@H](C)/C=C/C=C3\CO[C@@H]4[C@H](O)C(C)=C[C@@H](C(=O)O1)[C@]34O)O2, the Potency [1] was “inactive”.

In the case of Nc1ncnc2c1ncn2[C@@H]1O[C@H](CO)C(O)[C@H]1O (stereo partly drawn), the Potency [1] was “inactive”.

For CC(=O)N[C@H](C(=O)O)C(C)(C)SN=O, the Potency [1] was “inactive”, the Potency [2] was “inactive” and the Potency [3] was “inactive”. The Potency [4] was “inactive”, the Potency [5] was “inactive” and the Potency [6] was “inactive”. For the same molecule, the outcome [7] was “inactive”, the Potency [8] was “inactive” and the Potency [9] was “inactive”.

With CCCCC#Cc1nc(NC)c2ncn([C@@H]3O[C@H](CO)[C@@H](O)C3O)c2n1 (stereo partly drawn) the Potency [1] was “inactive”.

With c1cnc2c(c1)ccc1cccnc12 the Potency [1] was “inactive”, the Potency [2] was “inactive” and the Potency [3] was “inactive”. For the same molecule, the Potency [4] was “inactive”, the Potency [5] was 7.08 µM (active) and the Potency [6] was “inactive”. For the same molecule, the outcome [7] was “inactive”, the Potency [8] was 0.185 µM (active) and the Potency [9] was “inactive”.

With Cc1cc(NC(=O)Nc2ccc3c(ccn3C)c2)sn1 the Potency [1] was “inactive”, the Potency [2] was “inactive” and the Potency [3] was “inactive”. For the same molecule, the Potency [4] was “inactive”, the Potency [5] was “inactive” and the Potency [6] was “inactive”. The outcome [7] was “inactive”, the Potency [8] was “inactive” and the Potency [9] was “inactive”.

With NC(N)=NC(=O)c1nc(Cl)c(N2CCCCCC2)nc1N the Potency [1] was “inactive”, the Potency [2] was “inactive” and the Potency [3] was “inactive”. For the same molecule, the Potency [4] was “inactive”, the Potency [5] was “inactive” and the Potency [6] was “inactive”. The Potency [8] was “inactive” and the Potency [9] was “inactive”.

For CCCCCCCC/C=C\CCCCCCCC(=O)NCCO, the Potency [1] was “inactive”, the Potency [2] was “inactive” and the Potency [4] was “inactive”. The Potency [5] was “inactive”, the Potency [6] was “inactive” and the outcome [7] was “inactive”. The Potency [8] was “inactive” and the Potency [9] was “inactive”.

For CCCCCCCCCCCCCCCCCC(=O)OC(CC(=O)O)C[N+](C)(C)C (stereo not drawn), the Potency [1] was “inactive”, the Potency [2] was “inactive” and the Potency [4] was “inactive”. The Potency [5] was “inactive”, the Potency [6] was “inactive” and the outcome [7] was “inactive”. For the same molecule, the Potency [8] was “inactive” and the Potency [9] was “inactive”.
